Source: PubChem BioAssay (NCATS)
Inconclusive results are not listed. Activity calls are given as the source filed them. Calls come from the whole dose curve; as a rule, active = well fitted cell-killing curve with a large enough effect; inconclusive = small, poorly fitted or top-dose-only effect; inactive = flat fitted curve, though single readings scatter.

Assay: Cellular viability qHTS for adrenocortical cancer (ACC) cell line NCI-H295R (AID 1963990); note: nearly all actives have a fitted effect of over 60% in size
Settings: CellTiter-Glo ATP luminescence, 48 h; series mostly up to 46.1 µM
Method in brief: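 Viability of NCI-H295R after 48 h of treatment (final up to 46 uM) measured through cellular ATP luminescence.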
Potency is the fitted concentration of half-maximal effect.

| Structure (SMILES) | Potency |
| --- | --- |
| Cc1c2oc3c(C)ccc(C(=O)N[C@@H]4C(=O)N[C@H](C(C)C)C(=O)N5CCC[C@H]5C(=O)N(C)CC(=O)N(C)[C@@H](C(C)C)C(=O)O[C@@H]4C)c3nc-2c(C(=O)N[C@@H]2C(=O)N[C@H](C(C)C)C(=O)N3CCC[C@H]3C(=O)N(C)CC(=O)N(C)[C@@H](C(C)C)C(=O)O[C@@H]2C)c(N)c1=O | 0.0517 µM (active) |
| Cc1cnc(Nc2ccc(F)cc2Cl)nc1-c1c[nH]c(C(=O)NC(CO)c2cccc(Cl)c2)c1 (centres undefined) | 8.91 µM (active) |
| CC/C(=C(/c1ccc(O)cc1)c1ccc(OCCNC)cc1)c1ccccc1 | inactive |
| CCCOC(C(=O)OC1CCN(C)CC1)(c1ccccc1)c1ccccc1 | 23.1 µM (active) |
| COc1ccc(-n2nc(CCC(=O)N(C)O)cc2-c2ccc(Cl)cc2)cc1 | 16.4 µM (active) |
| O=C(CCBr)N1CCN(C(=O)CCBr)CC1 | inactive |
| OC(CCN1CCCCC1)(c1ccccc1)C1CCCCC1 (centres undefined) | 4.61 µM (active) |
| CN(C)CCOC(c1ccccc1)c1ccc(Br)cc1 (centres undefined) | 13 µM (active) |
| CCc1cccc(N(C)C(N)=Nc2cccc3ccccc23)c1 | 20.6 µM (active) |
| CCN(CCCc1ccccc1)CCCc1ccccc1 | inactive |
| COC(=O)N(CC(=O)O)Cc1cccc(OCc2nc(-c3ccc(Cl)cc3)oc2C)c1 | inactive |
| NC(=O)c1c(OCc2c(F)cc(Br)cc2F)nsc1NC(=O)NCCCCN1CCCC1 | 22.4 µM (active) |
| O=C(CCCN1CCN(c2ccccn2)CC1)c1ccc(F)cc1 | inactive |
| CN1CCN(C2=Nc3cc(F)ccc3Cc3ccccc32)CC1 | inactive |
